Assay results: the supplement of paper PMC9262897, “Low-cost anti-mycobacterial drug discovery using engineered E. coli” (Nature Communications, 2022)
Counter-ions that a name gives are not always drawn. ± gives the standard deviation of the averaged measurements.

Assays:
Assay in all cases: growth (OD600 after 10 h); higher = more growth (less inhibition)
[1] = system: E. coli TESEC Alr+ wild-type control; conditions: compound 0.1 mM; raw OD600 reference: median of DMSO wells 0.241, cell-free background 0.041
Description: (§1)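 TESEC Mtb Alr E. coli, or the Alr+ wild-type control, in 384-well plates with Prestwick library compounds at 0.1 mM and 1% DMSO, across arabinose induction levels of 1E3 to 1E7 nM. Growth is read as OD600 after 10 h at 37 °C in triplicate biological replicates.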

E. coli TESEC Mtb Alr [2] = conditions: compound 0.1 mM
Description: as §1

E. coli TESEC Mtb Asd = conditions: compound 0.1 mM
Description: (§2)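 TESEC E. coli strains in which the native enzyme is deleted and replaced by arabinose-inducible Mtb Asd, DapB, CysH or TrpD, each grown in its selective medium. Strains were screened against the Prestwick library at 0.1 mM and 1% DMSO in 384-well format at low and high arabinose induction. Growth is read as OD600 after 10 h in triplicate.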

E. coli TESEC Mtb DapB = conditions: compound 0.1 mM
Description: as §2

[3] = system: E. coli TESEC Alr+ wild-type control; conditions: compound 0.1 mM; raw OD600 reference: median of DMSO wells 0.49, cell-free background 0.052
Description: (§3)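 TESEC Mtb Alr E. coli (ΔaraC ΔtolC ΔentC Δalr ΔdadX, arabinose-inducible Mtb Alr) or the Alr+ wild-type control strain, grown in defined M9-fructose medium without D-alanine in 96-well plates with Prestwick library compounds at 0.1 mM and 1% DMSO. Low Alr induction is 0.1 µM arabinose and high induction is 10 mM arabinose.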

E. coli TESEC Mtb Alr [4] = conditions: compound 0.1 mM; remark: listed apart in the source
Description: as §3

[5] = arabinose 1000 nM, raw OD600 reference: median of DMSO wells 0.294, cell-free background 0.041
[6] = arabinose 10000 nM, raw OD600 reference: median of DMSO wells 0.264, cell-free background 0.041
[7] = arabinose 100000 nM, raw OD600 reference: median of DMSO wells 0.201, cell-free background 0.041
[8] = arabinose 1000000 nM, raw OD600 reference: median of DMSO wells 0.193, cell-free background 0.041
[9] = arabinose 10000000 nM, raw OD600 reference: median of DMSO wells 0.146, cell-free background 0.041
[10] = arabinose induction (level): High, raw OD600 reference: median of DMSO wells 0.331, cell-free background 0.041
[11] = arabinose induction (level): Low, raw OD600 reference: median of DMSO wells 0.417, cell-free background 0.041
[12] = arabinose induction (level): High, raw OD600 reference: median of DMSO wells […], cell-free background 0.041
[13] = arabinose induction (level): Low, raw OD600 reference: median of DMSO wells 0.227, cell-free background 0.041
[14] = arabinose 100 nM, raw OD600 reference: median of DMSO wells 0.413, cell-free background 0.052
[15] = arabinose 10000000 nM, raw OD600 reference: median of DMSO wells […], cell-free background 0.052

Row | Compound | growth [1] | growth (E. coli TESEC Mtb Alr [2]; [5]) | growth (E. coli TESEC Mtb Alr [2]; [6]) | growth (E. coli TESEC Mtb Alr [2]; [7]) | growth (E. coli TESEC Mtb Alr [2]; [8]) | growth (E. coli TESEC Mtb Alr [2]; [9]) | growth (E. coli TESEC Mtb Asd; [10]) | growth (E. coli TESEC Mtb Asd; [11]) | growth (E. coli TESEC Mtb DapB; [12]) | growth (E. coli TESEC Mtb DapB; [13]) | growth [3] | growth (E. coli TESEC Mtb Alr [4]; [14]) | growth (E. coli TESEC Mtb Alr [4]; [15])
1 | O=[N+]([O-])O[C@@H]1CO[C@H]2[C@@H]1OC[C@@H]2O [Isosorbide mononitrate] | 0.24 ± 0.0084 | 0.292 ± 0.0083 | 0.261 ± 0.018 | 0.198 ± 0.035 | 0.209 ± 0.018 | 0.136 ± 0.0044 | 0.255 ± 0.084 | 0.345 ± 0.017 | 0.176 ± 0.0055 | 0.216 ± 0.03 | 0.548 ± 0.053 | 0.4231 ± 0.0041 | 0.324 ± 0.012
2 | CC(=O)O[C@H]1C[C@@H]2CC[C@@H]3[C@H](CC[C@@]4(C)[C@H]3C[C@H]([N+]3(C)CCCCC3)[C@@H]4OC(C)=O)[C@@]2(C)C[C@@H]1[N+]1(C)CCCCC1 [Pancuronium bromide] | 0.232 ± 0.0035 | 0.318 ± 0.0065 | 0.2563 ± 0.0013 | 0.194 ± 0.021 | 0.168 ± 0.0052 | 0.154 ± 0.0046 | 0.242 ± 0.064 | 0.407 ± 0.014 | 0.191 ± 0.026 | 0.203 ± 0.055 | – | 0.421 ± 0.026 | 0.349 ± 0.019
3 | CC(C)C[C@H](CN)CC(=O)O [Pregabalin] | 0.239 ± 0.015 | 0.291 ± 0.0063 | 0.273 ± 0.013 | 0.178 ± 0.022 | 0.223 ± 0.015 | 0.134 ± 0.0081 | 0.28 ± 0.062 | 0.406 ± 0.038 | 0.201 ± 0.0072 | 0.231 ± 0.07 | 0.614 ± 0.019 | 0.41 ± 0.01 | 0.306 ± 0.013
4 | CC(=O)NC1CCSC1=O (racemic) [N-Acetyl-DL-homocysteine Thiolactone] | 0.253 ± 0.013 | 0.312 ± 0.021 | 0.2598 ± 0.0021 | 0.222 ± 0.031 | 0.185 ± 0.005 | 0.144 ± 0.0094 | 0.29 ± 0.041 | 0.451 ± 0.01 | 0.226 ± 0.0088 | 0.242 ± 0.019 | 0.406 ± 0.015 | 0.402 ± 0.0097 | 0.35 ± 0.02
5 | O=[N+]([O-])O[C@H]1CO[C@H]2[C@@H]1OC[C@H]2O[N+](=O)[O-] [Isosorbide dinitrate] | 0.243 ± 0.013 | 0.32 ± 0.014 | 0.263 ± 0.0089 | 0.217 ± 0.025 | 0.185 ± 0.0031 | 0.159 ± 0.0026 | 0.476 ± 0.013 | 0.419 ± 0.07 | 0.213 ± 0.012 | 0.27 ± 0.03 | – | 0.4084 ± 0.0022 | 0.343 ± 0.014
6 | CC(=O)OC1CN2CCC1CC2 (stereo not drawn) [Aceclidine Hydrochloride] | 0.257 ± 0.0078 | 0.314 ± 0.0082 | 0.2646 ± 0.0025 | 0.232 ± 0.041 | 0.174 ± 0.0042 | 0.166 ± 0.0076 | 0.22 ± 0.0099 | 0.306 ± 0.013 | 0.204 ± 0.02 | 0.232 ± 0.023 | – | 0.41 ± 0.007 | 0.359 ± 0.031
7 | COc1ccc(Cc2nccc3cc(OC)c(OC)cc23)cc1OC [Papaverine hydrochloride] | 0.153 ± 0.0032 | 0.199 ± 0.0045 | 0.215 ± 0.0047 | 0.141 ± 0.0019 | 0.087 ± 0.0015 | 0.133 ± 0.0021 | 0.133 ± 0.013 | 0.262 ± 0.035 | 0.148 ± 0.0024 | 0.161 ± 0.0073 | 0.579 ± 0.04 | 0.397 ± 0.0098 | 0.22 ± 0.0059
8 | COc1cccc(C2(O)CCCCC2CN(C)C)c1 (stereo not drawn) [Tramadol hydrochloride] | 0.238 ± 0.0082 | 0.308 ± 0.012 | 0.271 ± 0.0049 | 0.193 ± 0.0059 | 0.193 ± 0.012 | 0.1352 ± 0.00092 | 0.31 ± 0.028 | 0.403 ± 0.065 | 0.188 ± 0.04 | 0.202 ± 0.014 | – | 0.4058 ± 0.0034 | 0.327 ± 0.016
9 | NCCc1c[nH]c2ccc(O)cc12 [Serotonin hydrochloride] | 0.231 ± 0.013 | 0.297 ± 0.011 | 0.269 ± 0.0069 | 0.198 ± 0.036 | 0.201 ± 0.0049 | 0.145 ± 0.0029 | 0.361 ± 0.022 | 0.405 ± 0.091 | 0.209 ± 0.011 | 0.237 ± 0.0078 | 0.475 ± 0.0089 | 0.407 ± 0.02 | 0.338 ± 0.054
10 | C[C@]12CC[C@@H]3c4ccc(OC(=O)N(CCCl)CCCl)cc4CC[C@H]3[C@@H]1CC[C@@H]2O [Estramustine] | 0.248 ± 0.0012 | 0.306 ± 0.011 | 0.284 ± 0.01 | 0.212 ± 0.011 | 0.147 ± 0.009 | 0.1686 ± 0.00066 | 0.207 ± 0.025 | 0.189 ± 0.049 | 0.173 ± 0.0048 | 0.187 ± 0.015 | – | 0.396 ± 0.014 | 0.31 ± 0.0085
11 | CN(C)C(=O)Oc1ccc[n+](C)c1 [Pyridostigmine iodide] | 0.248 ± 0.011 | 0.305 ± 0.0085 | 0.25 ± 0.0086 | 0.253 ± 0.012 | 0.181 ± 0.0086 | 0.138 ± 0.0049 | 0.335 ± 0.049 | 0.434 ± 0.076 | 0.195 ± 0.017 | 0.221 ± 0.0064 | 0.436 ± 0.011 | 0.404 ± 0.017 | 0.355 ± 0.0089
12 | CC[C@@H](CO)NC(=O)[C@@H]1C=C2c3cccc4[nH]cc(c34)C[C@H]2N(C)C1 [Methylergometrine maleate] | 0.227 ± 0.0031 | 0.262 ± 0.0081 | 0.207 ± 0.0073 | 0.279 ± 0.0098 | 0.119 ± 0.0017 | 0.178 ± 0.0023 | 0.228 ± 0.051 | 0.267 ± 0.069 | 0.129 ± 0.028 | 0.156 ± 0.057 | 0.523 ± 0.018 | 0.4 ± 0.0081 | 0.359 ± 0.0099
13 | C[N+]12CCC(CC1)C(OC(=O)C(O)(c1ccccc1)c1ccccc1)C2 (stereo not drawn) [Clidinium bromide] | 0.239 ± 0.0044 | 0.326 ± 0.011 | 0.273 ± 0.0033 | 0.175 ± 0.03 | 0.187 ± 0.01 | 0.132 ± 0.0086 | 0.288 ± 0.035 | 0.453 ± 0.034 | 0.169 ± 0.01 | 0.201 ± 0.0094 | 0.611 ± 0.031 | 0.406 ± 0.015 | 0.353 ± 0.019
14 | CN[C@@H]1C[C@@H](c2ccc(Cl)c(Cl)c2)c2ccccc21 [Indatraline hydrochloride] | 0.0397 ± 0.00076 | 0.0417 ± 0.00046 | 0.0413 ± 0.00055 | 0.0425 ± 0.0013 | 0.03897 ± 0.00015 | 0.0445 ± 0.002 | 0.0513 ± 0.0011 | 0.0522 ± 0.0001 | 0.052 ± 0.0016 | 0.05117 ± 0.00042 | 0.0509 ± 0.0003 | 0.24 ± 0.15 | 0.0505 ± 0.00096
15 | O=c1[nH]oc2c1CCNC2 [THIP Hydrochloride] | 0.26 ± 0.0053 | 0.316 ± 0.0096 | 0.266 ± 0.0055 | 0.2 ± 0.019 | 0.194 ± 0.014 | 0.136 ± 0.0034 | 0.262 ± 0.035 | 0.433 ± 0.04 | 0.2018 ± 0.0015 | 0.238 ± 0.014 | 0.539 ± 0.087 | 0.41 ± 0.013 | 0.349 ± 0.018
16 | NCC(O)c1ccc(O)cc1 (racemic) [(+,-)-Octopamine hydrochloride] | 0.258 ± 0.0024 | 0.325 ± 0.02 | 0.268 ± 0.011 | 0.194 ± 0.012 | 0.179 ± 0.0096 | 0.162 ± 0.0021 | 0.483 ± 0.015 | 0.45 ± 0.018 | 0.203 ± 0.0088 | 0.271 ± 0.022 | 0.584 ± 0.08 | 0.408 ± 0.015 | 0.337 ± 0.014
